In PubChem BioAssay (NCATS):
Values joined by “and” are separate entries in the source; they are usually repeats but may differ in a detail not shown here. Equal values may be shown once. Results filed as inconclusive are left out. A call without a number means that no potency is given here. The source holds several records for some structures; these can differ, active in one and inactive in another. Active and inactive are the calls of the source. Calls come from the whole dose curve; as a rule, active = well fitted curve in the direction sought with a large enough effect; inconclusive = small, poorly fitted or top-dose-only effect, or another doubt; inactive = no such curve, though single readings can be large; an effect the other way counts as inactive or inconclusive. Where a SMILES comes first, the peptide text is derived from it.

Assays:
[1] = target: Cytochrome P450 3A7 (Homo sapiens) (UniProt P24462); test: Cytochrome P450 family 3 subfamily A member 7 (CYP3A7) small molecule antagonists: luciferase biochemical qHTS assay (AID 1963596); note: nearly all actives have a fitted effect of over 40% in size
Cytochrome P450 3A7 (Homo sapiens), sequence (P24462 whole entry, looked up): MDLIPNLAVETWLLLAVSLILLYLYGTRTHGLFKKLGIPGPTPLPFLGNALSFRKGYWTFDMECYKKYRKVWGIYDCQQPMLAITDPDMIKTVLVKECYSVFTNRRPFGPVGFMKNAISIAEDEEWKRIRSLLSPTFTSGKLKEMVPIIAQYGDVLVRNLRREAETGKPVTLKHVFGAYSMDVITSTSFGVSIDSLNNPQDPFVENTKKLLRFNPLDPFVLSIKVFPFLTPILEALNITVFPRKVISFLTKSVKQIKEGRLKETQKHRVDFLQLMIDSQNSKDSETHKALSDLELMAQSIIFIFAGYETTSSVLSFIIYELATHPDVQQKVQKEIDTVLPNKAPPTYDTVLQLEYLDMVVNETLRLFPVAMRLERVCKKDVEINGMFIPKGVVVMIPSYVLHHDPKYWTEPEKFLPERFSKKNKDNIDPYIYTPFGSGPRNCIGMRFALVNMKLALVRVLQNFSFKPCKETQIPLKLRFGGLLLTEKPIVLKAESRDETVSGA
Method in brief: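 Biochemical CYP3A7 activity measured with P450-Glo system: luciferin formed from proluciferin substrate in NADPH-driven reaction (1 h, room temperature) after 10 min compound preincubation. Signal in relative luminescence units.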

[2] = Viability qHTS for spleen associated tyrosine kinase inhibitor (SYKi) naive MV4-11 cells (AID 1963823); note: nearly all actives have a fitted effect of over 40% in size; note: potency is the fitted concentration of half-maximal effect
Method in brief: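 Read-out: CellTiter-Glo luminescence. Exposure: 72 hr, 37 C, 5% CO2, 95% humidity. Cells: MV4-11 without SYK inhibitor history, 500/well, qHTS format.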

[3] = Viability qHTS for spleen associated tyrosine kinase inhibitor (SYKi) drug resistant MV4-11 cells (AID 1963824); note: nearly all actives have a fitted effect of over 35% in size; note: potency is the fitted concentration of half-maximal effect
Method in brief: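 CellTiter-Glo luminescence, read 10 min after reagent addition, reports viability after a 72 hr compound exposure. Cells are an MV4-11 line made resistant to SYK inhibition, seeded at 500 per well onto compound-containing plates.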

[4] = Cellular viability qHTS for adrenocortical cancer (ACC) cell line SW-13 (AID 1963989); conditions: SW-13 ACC cells viability, CellTiter-Glo, 48 h; activity (max response): stronger effect = lower value; note: nearly all actives have a fitted effect of over 65% in size; note: potency is the fitted concentration of half-maximal effect;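 for activity (max response): cells grown in serum-free medium with ITS supplement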
Method in brief: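 Compound titrations (up to 46 uM final, in DMSO) were applied to SW-13 cells for 48 h at 37C/5% CO2. Reading used CellTiter-Glo after 20 min at room temperature; fitted curves yielded IC50 and efficacy.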

[5] = Cellular viability qHTS for adrenocortical cancer (ACC) cell line NCI-H295R (AID 1963990); note: nearly all actives have a fitted effect of over 60% in size; note: potency is the fitted concentration of half-maximal effect
Method in brief: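 Readout: CellTiter-Glo luminescence, 20 min RT. Exposure: 48 h, 37C/5% CO2. Cells: NCI-H295R, ITS-DMEM serum-free. Range: up to 46 uM. Analysis: 4PL fit, IC50 plus efficacy.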

SMILES | Potency [1] | Potency [2] | Potency [3] | activity (max response) [4] | Potency [5] | Potency [4] | activity change, negative = inhibition [1] | viability (% of control) [2] | viability, % of control [3] | activity change, negative = viability loss [5]
CN(C)CC[C@@H](c1ccc(Br)cc1)c1ccccn1 | inactive | inactive | inactive | 2.25% (inactive) | inactive | – | – | – | – | –
CO[C@]1(NC(=O)CSC(F)F)C(=O)N2C(C(=O)O)=C(CSc3nnnn3CCO)CO[C@H]21 | inactive | inactive | 5.8 µM (active) | -9.56% (inactive) | inactive | – | – | – | – | –
Nc1c[n+](N2CCOCC2)no1 | inactive | inactive | inactive | -4.73% (inactive) | inactive | – | – | – | – | –
CCN(CC)C(=O)c1cccc(C)c1 | inactive | inactive | inactive | 6.94% (inactive) | inactive | – | – | – | – | –
[O-][n+]1cccc(CO)c1 | inactive | inactive | inactive | 9.62% (inactive) | inactive | – | – | – | – | –
CN(C)CC/C=C1/c2ccccc2COc2ccc(CC(=O)O)cc21 | inactive | inactive | inactive | 1.77% (inactive) and 7.73% (inactive) | inactive | – | – | – | – | –
O=C1NC(=O)[C@@]2(CCOc3ccc(F)cc32)N1 | inactive | inactive | inactive | 3.16% (inactive) | inactive | – | – | – | – | –
COC(=O)c1cc(Cl)ccc1OC | inactive | inactive | inactive | -2.06% (inactive) | inactive | – | – | – | – | –
Cc1cc(C)c(NC(=O)CN(CC(=O)O)CC(=O)O)c(C)c1Br | inactive | inactive | inactive | 9.39% (inactive) | inactive | – | – | – | – | –
Nc1nc(-c2ccccc2)c(Br)c(=O)[nH]1 | inactive | inactive | inactive | 0.407% (inactive) | inactive | – | – | – | – | –
Nc1nc2c(ncn2CCC(CO)CO)c(=O)[nH]1 | inactive | inactive | inactive | -4.77% (inactive) | inactive | – | – | – | – | –
C=CC(=O)Nc1cccc(Nc2nc(Nc3ccc(N4CCN(C(C)=O)CC4)cc3OC)ncc2C(F)(F)F)c1 | inactive | 1.64 µM (active) and 1.05 µM (active) | 1.84 µM (active) and 1.86 µM (active) | – | 3.55 µM (active) | 2.24 µM (active) | – | – | – | –
C[C@H]1[C@H]2CC[C@H]3[C@@H]4CC=C5C[C@@H](N(C)C)CC[C@]5(C)[C@H]4CC[C@]23CN1C | inactive | inactive | inactive | -17.7% (inactive) | inactive | – | – | – | – | –
O=C(O)/C=C\C(=O)O | inactive | inactive | inactive | 6.23% (inactive) | inactive | – | – | – | – | –
CN(C)CCN1C(=O)c2ccccc2N(C)c2ccccc21 | inactive | inactive | inactive | -13.1% (inactive) | inactive | – | – | – | – | –
COc1cc(N2CCC(N3CCN(C)CC3)CC2)ccc1Nc1ncnc(Nc2ccccc2S(=O)(=O)C(C)C)n1 | inactive | 1.16 µM (active) and 1.32 µM (active) | 2.06 µM (active) and 2.63 µM (active) | – | 8.91 µM (active) | 11.2 µM (active) | – | – | – | –
NS(=O)(=O)c1cc(C2(O)NC(=O)c3ccccc32)ccc1Cl (stereo not given) | inactive | inactive | inactive | 17.7% (inactive) | inactive | – | – | – | – | –
CC(=O)N[C@@H](CO)C(=O)N[C@@H](CC(=O)O)C(=O)N[C@@H](CCCCN)C(=O)N1CCC[C@H]1C(=O)O (Ac-SDKP-OH) | inactive | inactive | inactive | 0.638% (inactive) | inactive | – | – | – | – | –
CCCNC(=O)NS(=O)(=O)c1ccc(Cl)cc1 | inactive | inactive | inactive | -2.41% (inactive) | inactive | – | – | – | – | –
O=C(Nc1ccc(-c2ccnc(Nc3ccc(N4CCOCC4)cc3)n2)cc1)C1CCCN1 (stereo not given) | inactive | 1.66 µM (active) | 1.46 µM (active) and 2.35 µM (active) | -0.397% (inactive) | inactive | – | – | – | – | –
C[C@](N)(Cc1ccc(O)cc1)C(=O)O | – | – | – | -6.01% (inactive) | – | – | 1.38% [at 4.83 µM] (inactive) | 79.1% [at 4.97 µM] (inactive) | 90.5% [at 4.97 µM] (inactive) | -1.14% [at 3.81 µM] (inactive)
CC(N=C(NC#N)Nc1ccncc1)C(C)(C)C (stereo not given) | inactive | inactive | inactive | 1.19% (inactive) | inactive | – | – | – | – | –
CN1CCN(C2CCN(C(=O)Nc3cc(Oc4ccc(NC(=O)C5(C(=O)Nc6ccc(F)cc6)CC5)c(F)c4)ccn3)CC2)CC1 | inactive | 65.1 nM (active) and 93.4 nM (active) | 116 nM (active) and 132 nM (active) | – | 25.1 µM (active) | 28.2 µM (active) | – | – | – | –
OCC(O)CN1CCN(c2ccccc2)CC1 (stereo not given) | inactive | 422 nM (active) and inactive | inactive | -5.47% (inactive) | inactive | – | – | – | – | –
COc1cc2[nH]c(=O)[nH]c(=O)c2cc1OC | inactive | inactive | inactive | 11.4% (inactive) | inactive | – | – | – | – | –
NC(Cc1ccc(Cl)cc1)C(=O)O (stereo not given) | – | – | – | -3.09% (inactive) | – | – | -2.28% [at 0.91 µM] (inactive) | 87.6% [at 0.588 µM] (inactive) | 93.1% [at 0.588 µM] (inactive) | -11% [at 0.587 µM] (inactive)
O=C(O)[C@H](O)c1ccccc1 | inactive | inactive | inactive | 6.97% (inactive) | inactive | – | – | – | – | –
Cc1c(F)c(N2CCNC(C)C2)cc2c1c(=O)c(C(=O)O)cn2C1CC1 (stereo not given) | inactive | inactive | inactive | -0.964% (inactive) | inactive | – | – | – | – | –
